Screens: PubChem BioAssay, Broad Institute
Rows were chosen to be rich in hits. Some 2.4% of all compounds tested hit in one or more screens of this group.
Pf Dd2 inh – inhibitors of Plasmodium falciparum Dd2 growth | P. falciparum Dd2 growth, SYBR Green, 72 h; hits give low values | activity change, % at 10 µM | 94,000 tested, 2.3% active | AID 1159554; in the data active = activity change below about -80%; inconclusive = no clear call, values can overlap the other calls
C diff HTS – C. difficile growth inhibition; growth activity, negative = inhibition, % at 16 µg/mL (by protocol); 86,000 tested, 0.25% active; Clostridium difficile clinical isolate growth, OD600, 24 h; hits give low values;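 active = mean growth activity at or below -80% and every replicate also at or below -80%; inconclusive = mean at or below -80% but some replicate above -80%; inactive = mean growth activity above -80%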;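 note: 0% = DMSO wells and -100% = levofloxacin 16 µg/mL wells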
* hit, by the source's call; u = inconclusive; x = no result shown; ! = a repeat was not active.

SMILES | Pf Dd2 inh | C diff HTS
CC(C)CC#Cc1ccc2c(c1)O[C@H](CN(C)C(=O)c1ccccc1F)[C@@H](C)CN([C@@H](C)CO)S2(=O)=O | -70 | 8
Cc1ccc(S(=O)(=O)N(C)C[C@@H]2OCCCC[C@@H](C)Oc3ccc(NC(=O)c4ccccc4)cc3C(=O)N([C@H](C)CO)C[C@@H]2C)cc1 | -74 | x
C[C@@H]1CN([C@H](C)CO)C(=O)c2cc(NS(=O)(=O)c3ccc(F)cc3)ccc2O[C@H]1CN(C)C | 16 | 2
CN1C(=O)c2cc(NC(=O)C3CCCCC3)ccc2OC[C@@H]2O[C@@H](CC(=O)NC3CCCC3)CC[C@@H]21 | 3 | 0
C[C@@H]1CCCCO[C@H](CN(C)C(=O)Nc2ccc(C(F)(F)F)cc2)[C@@H](C)CN([C@H](C)CO)C(=O)c2cc(NC(=O)C3CCCCC3)ccc2O1 | -84* | -3
O=C(C[C@@H]1C[C@H]2c3cc(NC(=O)Nc4ccc(C(F)(F)F)cc4)ccc3O[C@H]2[C@@H](CO)O1)NCc1ccc(Cl)cc1 | -4 | x
COc1ccc(CN(C)C[C@@H]2Oc3c(NC(=O)c4ccc(-c5nccs5)cc4)cccc3C(=O)N([C@H](C)CO)C[C@@H]2C)cc1 | -42 | 14
CCCN1C[C@H](C)[C@H](OC)CN(C)C(=O)c2ccc(NC(=O)c3cccc(F)c3)cc2OC[C@H]1C | -35 | x
CCc1nc(N2[C@H](C#N)[C@H](c3ccccc3-c3ccccc3F)[C@@H]2CO)sc1C | -81* | 1
C[C@@H]1CN([C@@H](C)CO)C(=O)c2cccc(NC(=O)CCCCCC(=O)Nc3ccccc3N)c2O[C@H]1CN(C)CC1CC1 | -85* | -2
O=C(Nc1ccc(C(F)(F)F)cc1)N1C[C@@H]2N[C@H](C1)C2c1ccc(-c2cccc(F)c2)cc1 (stereo not given in full) | -83*! | -99*
C[C@@H]1CN([C@@H](C)CO)C(=O)c2cc(C#Cc3cccc(F)c3)cnc2O[C@@H]1CN(C)C(=O)C1CCC1 | -62 | 0
C[C@@H]1CCCCO[C@@H](CN(C)C(=O)C2CCCCC2)[C@H](C)CN([C@H](C)CO)C(=O)c2cc(NC(=O)Nc3cccc4ccccc34)ccc2O1 | -41 | -5
C[C@H](CO)N1C[C@H](C)[C@H](CN(C)Cc2ccc(C(=O)Nc3ccccc3N)cc2)Oc2c(NC(=O)Nc3ccc4c(c3)OCO4)cccc2C1=O | -79 | x
C[C@@H]1CCCCO[C@@H](CN(C)C(=O)Nc2ccc(C(F)(F)F)cc2)[C@@H](C)CN([C@H](C)CO)C(=O)c2cc(NS(=O)(=O)c3cccs3)ccc2O1 | -51 | 1
COc1cccc(NC(=O)N(C)C[C@H]2Oc3cc(C#Cc4ccncc4)ccc3S(=O)(=O)N([C@H](C)CO)C[C@@H]2C)c1 | -54 | 6
COc1ccc2c3c([nH]c2c1)[C@H](CO)N(Cc1nccs1)CC31CCN(Cc2cncnc2)CC1 | -61 | 5
C[C@@H]1CN([C@@H](C)CO)C(=O)c2cc(NC(=O)Nc3ccc(F)cc3)ccc2O[C@@H](C)CCCCO[C@@H]1CN(C)C(=O)C1CCCCC1 | -85* | 7
COc1ccccc1NC(=O)N(C)C[C@@H]1OCc2ccccc2-c2c(n(C)c3ccccc23)C(=O)N([C@H](C)CO)C[C@H]1C | -39 | x
C[C@H]1CN([C@@H](C)CO)S(=O)(=O)c2ccc(-c3ccc(C#N)cc3)cc2O[C@H]1CN(C)CC1CC1 | -91* | 5
CCCN(C)C[C@@H]1OCCCC[C@H](C)Oc2ccc(NC(=O)Nc3ccc(C(F)(F)F)cc3)cc2C(=O)N([C@@H](C)CO)C[C@@H]1C | -88* | -105*
COc1cccc(CNC(=O)[C@H]2[C@H](CO)[C@H]3Cn4c(cccc4=O)[C@@H]2N3C(=O)C2CCC2)c1 | 9 | -1
COc1ccc2c3c(n(C)c2c1)[C@@H](CO)NCC31CCN(Cc2ccc(F)cc2)CC1 | 13 | x
O=C(C[C@@H]1CC[C@@H]2[C@H](COC[C@H](O)CN2C(=O)Nc2ccc(C(F)(F)F)cc2)O1)NC1Cc2ccccc2C1 | 2 | 22
COCC(=O)N1CC2(CCN(C(C)=O)CC2)c2c([nH]c3cc(OC)ccc23)[C@@H]1CO | 14 | -7
SMILES | Pf Dd2 inh | C diff HTS
C[C@H]1CCCCO[C@H](CN(C)C(=O)NC2CCCCC2)[C@@H](C)CN([C@@H](C)CO)C(=O)c2cc(NC(=O)NC3CCCCC3)ccc2O1 | -52 | -5
CCCNC(=O)N1CC2(CCN(C(=O)c3ccncc3)CC2)c2c([nH]c3cc(OC)ccc23)[C@@H]1CO | 1 | -3
COc1ccc2c3c(n(C)c2c1)[C@H](CO)NCC31CN(Cc2ccc(F)cc2)C1 | -84* | 75
CCCNC(=O)N1[C@H](C#N)[C@@H](c2ccccc2C2=CCCC2)[C@@H]1CO | -89* | -2
Cc1ccc(-c2ccc(C3[C@H]4CNC[C@@H]3N4Cc3ccccc3F)cc2)cc1 (stereo not given in full) | 17 | 17
COc1ccc(S(=O)(=O)N(C)C[C@H]2OCCCC[C@@H](C)Oc3ccc(NC(=O)Nc4ccc(F)cc4)cc3C(=O)N([C@@H](C)CO)C[C@H]2C)cc1 | -76 | 3
C[C@H](CO)N1C[C@H](C)[C@H](CN(C)Cc2ccccc2)Oc2c(NC(=O)C3CCOCC3)cccc2C1=O | 15 | 9
Cc1ccc(S(=O)(=O)N[C@@H]2CC[C@@H](CCNS(=O)(=O)Cc3ccccc3)O[C@@H]2CO)cc1 | -7 | -2
COc1ccc2c3c(n(C)c2c1)[C@@H](CO)N(C(=O)C1CCC1)CC31CCN(C(=O)Nc2cccc(F)c2)CC1 | -86* | 1
C[C@@H]1CN([C@@H](C)CO)S(=O)(=O)c2ccc(-c3cccnc3)cc2O[C@@H]1CN(C)Cc1ccncc1 | 26 | 2
COc1cccc(C#Cc2cnc3c(c2)C(=O)N([C@H](C)CO)C[C@@H](C)[C@@H](CN(C)C(=O)C2CCCCC2)O3)c1 | -62 | -6
CCCNC(=O)N1C[C@@H](C)[C@@H](OC)CN(C)C(=O)c2ccc(NC(C)=O)cc2OC[C@H]1C | 2 | x
CC(C)NC(=O)Nc1cccc2c1O[C@H](CN(C)Cc1ccc(C(=O)Nc3ccccc3N)cc1)[C@H](C)CN([C@H](C)CO)C2=O | -22 | -1
Cc1ccc(S(=O)(=O)Nc2cccc3c2O[C@@H](CN(C)Cc2ccc(C(=O)Nc4ccccc4N)cc2)[C@@H](C)CN([C@H](C)CO)C3=O)cc1 | -83* | 8
COc1ccc(S(=O)(=O)N(C)C[C@@H]2Oc3c(NC(=O)Nc4ccccc4)cccc3C(=O)N([C@H](C)CO)C[C@H]2C)cc1 | -9 | x
COc1ccc2c3c([nH]c2c1)[C@H](CO)N(C(=O)Nc1cccc(F)c1)CC31CCN(S(=O)(=O)c2cccc(C)c2)CC1 | -82* | -11
CCCNC(=O)N1[C@@H](C#N)[C@@H](c2ccccc2)[C@@H]1CO | 8 | -23
COc1ccc(C#Cc2ccc3c(c2)[C@@H]2[C@@H](CCN2C(=O)C2CC2)[C@H](CO)N3)cc1 | -89* | 18
COc1ccc(S(=O)(=O)N(C)C[C@H]2OCc3ccccc3-c3c(n(C)c4ccccc34)C(=O)N([C@@H](C)CO)C[C@@H]2C)cc1 | -86* | x
